Bioassay records (PubChem)
FAS-TE inh = inhibitors of human fatty acid synthase thioesterase domain | P49327 | recombinant FAS-TE, OMFH fluorogenic substrate, fluorescence endpoint | inhibition, % at 15 µM | 360,000 tested, 0.67% active | AID 602261;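 active means compounds whose normalised, plate-corrected inhibition of enzyme fluorescence in the single-dose primary screen is 50% or more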
ADAM17 inh = inhibits human ADAM17. recombinant ADAM17, EDANS/DABCYL FRET peptide cleavage. inhibition, % at 6.95 µM. 370,000 tested, 0.83% active. AID 720648;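 active means inhibition above the mean of compounds lying between control limits plus 3 SD, set per campaign, cut at about 8.5% in these data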
ADAM10 inh = inhibits human ADAM10. inhibition, % at 7 µM. AID 720582. O14672. recombinant ADAM10, EDANS/DABCYL FRET peptide cleavage, 3 h. 370,000 tested, 0.62% active;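 active means inhibition above a per-campaign cutoff equal to the mean of compounds falling between control-based bounds plus 3 SD, cut at about 20% in these data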
Target sequence (O14672 214-748 limits assumed): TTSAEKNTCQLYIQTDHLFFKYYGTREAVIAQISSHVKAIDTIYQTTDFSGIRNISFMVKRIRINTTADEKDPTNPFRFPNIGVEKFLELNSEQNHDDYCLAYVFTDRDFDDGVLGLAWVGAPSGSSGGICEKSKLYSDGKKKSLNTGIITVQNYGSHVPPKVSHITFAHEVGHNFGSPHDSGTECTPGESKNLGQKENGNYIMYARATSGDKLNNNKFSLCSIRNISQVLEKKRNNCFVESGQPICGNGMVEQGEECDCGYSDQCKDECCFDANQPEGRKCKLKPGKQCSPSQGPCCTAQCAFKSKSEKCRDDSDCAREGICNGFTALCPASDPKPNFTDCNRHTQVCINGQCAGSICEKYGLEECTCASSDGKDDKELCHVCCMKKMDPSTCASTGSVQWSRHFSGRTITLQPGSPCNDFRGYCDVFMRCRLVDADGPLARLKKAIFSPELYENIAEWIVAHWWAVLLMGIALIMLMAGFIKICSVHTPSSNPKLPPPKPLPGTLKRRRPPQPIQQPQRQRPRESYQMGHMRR
sPLA2-III inh = Blocks human group III sPLA2 activity. QFRET BODIPY PC-A2 liposome hydrolysis, fluorescence. Q9NZ20. 370,000 tested, 0.56% active. inhibition, % at 12.2 µM;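 active means inhibition above mean plus 3 SD of compounds lying within the high and low control bounds, cut at about 19% in these data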
NR3A LBD binder = modulates the human NR3A ligand-binding domain | NR3A LBD differential scanning fluorimetry, Tm shift; 0% = protein alone, 100% = glycine-bound protein | Tm shift relative to glycine control, % at 25 µM | 340,000 tested, 2.5% active;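 active means melting temperature shift of at least 10% of the positive control shift, at one fixed dose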
ADAM10 confirm = human ADAM10 inhibition, confirmation | shares compounds with ADAM10 inh | ADAM10 QFRET peptide cleavage, EDANS fluorescence | inhibition, % at 6.95 µM | 2,100 tested, 1% active;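 active means inhibition above about 20% chosen separately for each screening run, limit read from the data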
ADAM17 counter = inhibits human ADAM17 in ADAM10 exosite counter-screen; ADAM17 QFRET peptide cleavage, EDANS fluorescence; shares compounds with ADAM10 inh; 2,100 tested, 0.5% active; inhibition, % at 6.95 µM; AID 743214;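 active means mean triplicate inhibition above the solvent-only control wells' mean plus 3 SD, cut at about 12% in these data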
ADAM10 ctr = ADAM10 inhibition, counter-screen for ADAM17 exosite hits | shares compounds with ADAM17 inh | recombinant ADAM10, EDANS/DABCYL FRET peptide cleavage, 3 h | inhibition, % at 6.95 µM | 2,900 tested, 47% active;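 active means mean inhibition over the triplicate runs exceeds the activity threshold set in the earlier primary screen, cut at about 20% in these data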
ADAM17 confirm = confirmation of inhibitors of human ADAM17; shares compounds with ADAM17 inh; recombinant ADAM17, EDANS/DABCYL QFRET peptide cleavage; inhibition, % at 6.95 µM; 2,900 tested, 65% active;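 active means mean inhibition across replicates above the hit cutoff set in the primary screen, cut at about 8.5% in these data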
Numbers stand for hits. Most compounds without a hit are left out; they make up all but 4.3% or so of the library.

For N#C/C(=C\c1ccccc1)C(=O)NNS(=O)(=O)c1cccc([N+](=O)[O-])c1 the results were FAS-TE inh inactive, ADAM17 inh 35, ADAM10 inh 69, sPLA2-III inh inactive, NR3A LBD binder inactive, ADAM10 confirm inactive, ADAM17 counter inactive, ADAM10 ctr inactive and ADAM17 confirm inactive.
Screening O=c1cc(NS(=O)(=O)c2ccccc2)nc(SCc2ccc(Cl)cc2)[nH]1 returned FAS-TE inh inactive, ADAM17 inh 10.5, ADAM10 inh 20.0, sPLA2-III inh inactive, NR3A LBD binder 20.2, ADAM10 confirm inactive, ADAM17 counter inactive, ADAM10 ctr 24.8 and ADAM17 confirm 13.7.
Screening N/C(=N\c1nc2ccccc2o1)NC(=O)c1ccccc1 returned FAS-TE inh inactive, ADAM17 inh inactive, ADAM10 inh inactive, sPLA2-III inh inactive and NR3A LBD binder inactive.
For COc1cc2c(cc1OC)C(=O)N1[C@H]3c4ccccc4OC[C@@H]3[C@H](c3ccccc3)[C@]1(C)C(=O)N2 the results were FAS-TE inh inactive, ADAM17 inh inactive, ADAM10 inh inactive, sPLA2-III inh inactive and NR3A LBD binder inactive.
CCOC(=O)c1csc(NC(=O)C2CCCN(S(=O)(=O)c3ccc(Br)s3)C2)n1 (configuration not stated) was read as ADAM17 inh inactive, ADAM10 inh inactive and sPLA2-III inh inactive.
Screening CCOc1ccc2[nH]c(C(=O)N/N=C/c3ccc(OC)cc3)cc2c1 returned FAS-TE inh inactive, ADAM17 inh inactive, ADAM10 inh inactive and sPLA2-III inh inactive.
Screening O=C1NC[C@H](CC2CCCCC2)N(CCc2cccc3ccccc23)C1=O returned FAS-TE inh inactive, ADAM17 inh inactive, ADAM10 inh inactive and sPLA2-III inh inactive.
`COc1ccccc1N(Cc1ccccc1)S(=O)(=O)c1cccc(C(=O)Nc2cccc(C)n2)c1` gave FAS-TE inh inactive, ADAM17 inh 10.0, ADAM10 inh 22.7, sPLA2-III inh inactive, NR3A LBD binder inactive, ADAM10 confirm inactive, ADAM17 counter inactive, ADAM10 ctr inactive and ADAM17 confirm 9.6.
`CN(C(=O)CSc1nc2ccccc2c(=O)n1-c1ccc(F)cc1)C1CCS(=O)(=O)C1` (configuration not stated) gave FAS-TE inh inactive, ADAM17 inh inactive, ADAM10 inh inactive, sPLA2-III inh inactive and NR3A LBD binder inactive.
c1ccc(-c2nc3ccccn3c2-c2ccccc2)cc1 was read as FAS-TE inh inactive, ADAM17 inh inactive, ADAM10 inh inactive, sPLA2-III inh inactive and NR3A LBD binder inactive.
For CCCn1c(CN2CCN(c3cccc(Cl)c3)CC2)nc2c1c(=O)n(C)c(=O)n2C the results were FAS-TE inh inactive, ADAM17 inh inactive, ADAM10 inh inactive, sPLA2-III inh inactive and NR3A LBD binder inactive.
O=C(c1ccc(COc2ccc(Cl)cc2)o1)N1N=C(C(F)F)CC1(O)C(F)F (configuration not stated) was read as FAS-TE inh inactive, ADAM17 inh 13.2, ADAM10 inh 34.5, sPLA2-III inh inactive, NR3A LBD binder inactive, ADAM10 confirm inactive, ADAM17 counter inactive, ADAM10 ctr inactive and ADAM17 confirm inactive.
`Cc1noc(NS(=O)(=O)c2ccc(NC(=O)C(Cl)(Cl)Cl)cc2)c1C` gave FAS-TE inh inactive, ADAM17 inh inactive, ADAM10 inh inactive, sPLA2-III inh inactive and NR3A LBD binder inactive.
For Cc1nc(-c2cccc(NS(=O)(=O)c3ccccc3)c2)cs1 the results were FAS-TE inh inactive, ADAM17 inh inactive, ADAM10 inh inactive, sPLA2-III inh inactive and NR3A LBD binder inactive.
`O=C(COc1ncnc2c1cnn2-c1ccccc1)Nc1ccc(S(=O)(=O)N2CCCCC2)cc1` gave FAS-TE inh inactive, ADAM17 inh 9.8, ADAM10 inh 20.7, sPLA2-III inh inactive, NR3A LBD binder 18.0, ADAM10 confirm inactive, ADAM17 counter inactive, ADAM10 ctr 33.2 and ADAM17 confirm 17.2.
Screening O=C(O)c1ccccc1NS(=O)(=O)c1cccc2cccnc12 returned FAS-TE inh inactive, ADAM17 inh inactive, ADAM10 inh 21.8, sPLA2-III inh inactive, NR3A LBD binder inactive, ADAM10 confirm inactive and ADAM17 counter inactive.
Screening N#C/C(=C/c1cccc([N+](=O)[O-])c1)C(=O)Nc1ccccc1O returned FAS-TE inh inactive, ADAM17 inh inactive, ADAM10 inh inactive, sPLA2-III inh inactive and NR3A LBD binder inactive.
Screening C=CCC[C@@H](Cc1ccc(F)cc1)C(=O)OC[C@@H](NC(=O)[C@H](CC=C)CC(=O)N(CCO)Cc1ccccc1)c1ccccc1 returned FAS-TE inh inactive, ADAM17 inh 11.0, ADAM10 inh 27.2, sPLA2-III inh inactive, NR3A LBD binder inactive, ADAM10 confirm inactive, ADAM17 counter inactive, ADAM10 ctr 36.1 and ADAM17 confirm 20.3.
For CCCCOCCCNC(=O)C[C@H]1C[C@@]2(C(=O)OC)C(=C[C@H](C3CCCC3)O[C@@H]2C)N(Cc2cccc3ccccc23)C1=O the results were ADAM17 inh inactive, ADAM10 inh inactive and sPLA2-III inh inactive.
For COc1cccc(C=NN(C)c2c([N+](=O)[O-])cc(C(F)(F)F)cc2[N+](=O)[O-])c1O the results were FAS-TE inh inactive, ADAM17 inh 11.8, ADAM10 inh 23.7, sPLA2-III inh inactive, ADAM10 confirm inactive, ADAM17 counter inactive, ADAM10 ctr 26.7 and ADAM17 confirm 15.9.
Screening CC(C)(C)NC(=O)c1cnn(-c2ccccc2)c1NC(=O)c1ccccc1 returned FAS-TE inh inactive, ADAM17 inh inactive, ADAM10 inh inactive, sPLA2-III inh inactive and NR3A LBD binder inactive.
For COc1ccc(NC(=O)c2ccc(NS(=O)(=O)c3c(C)noc3C)cc2)cc1OC the results were FAS-TE inh inactive, ADAM17 inh inactive, ADAM10 inh inactive, sPLA2-III inh inactive and NR3A LBD binder inactive.
CO/N=C/NC(=O)NOCc1ncc(C(F)(F)F)cc1Cl was read as FAS-TE inh inactive, ADAM17 inh inactive, ADAM10 inh inactive, sPLA2-III inh inactive and NR3A LBD binder inactive.
COCc1cc(N2CCN(C(=O)OC(C)(C)C)C[C@H]2C)ccc1N1CCS(=O)(=O)CC1 was read as ADAM17 inh inactive, ADAM10 inh inactive and sPLA2-III inh inactive.
